Most compounds without a hit are left out; they make up all but 6.7% or so of the library.
C diff HTS – C. difficile growth inhibition | growth activity, negative = inhibition, % at 16 µg/mL (by protocol) | AID 1259249 | Clostridium difficile clinical isolate growth, OD600, 24 h; stronger effect = lower value | 0.25% of 86,000 active;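 active = mean growth activity at or below -80% and every replicate also at or below -80%; inconclusive = mean at or below -80% but some replicate above -80%; inactive = mean growth activity above -80%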
Pf Dd2 growth – P. falciparum Dd2 growth inhibition. activity change, % at 10 µM. 2.3% of 94,000 active. AID 1159554. SYBR Green, 72 h; stronger effect = lower value; in the data active = activity change below about -80%; inconclusive = no clear call, values can overlap the other calls
T cruzi growth-1 – T. cruzi proliferation inhibition; 5.9% of 77,000 active; AID 624255; T. cruzi beta-gal in NIH3T3, GalScreen luminescence, 90 h; inhibition, % at 8.34 µM;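 active = mean inhibition above about 93%, with at least 55% of replicates each passing it, limit read from the data, passing the limit was not always enough; inconclusive = only one of those two conditions holds; inactive = neither condition holds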
T cruzi growth-2 – inhibitors of T. cruzi proliferation. shares compounds with T cruzi growth-1. T. cruzi beta-gal in NIH3T3, GalScreen luminescence, 90 h. inhibition, % at 8.35 µM. 72% of 5,600 active;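 active = mean replicate inhibition above about 95% and at least 55% of replicates individually reaching it, limit read from the data; inconclusive = only one of the two criteria is met; inactive = neither criterion is met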
T cruzi growth-3 – inhibitors of T. cruzi proliferation; T. cruzi beta-gal in NIH3T3, GalScreen luminescence, 90 h; shares compounds with T cruzi growth-1; inhibition, % at 2.09 µM; 21% of 5,600 active; AID 651740;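 active = mean inhibition above about 95%, with at least 55% of replicates also reaching it, limit read from the data; inconclusive = meets just one of the two conditions; inactive = meets neither condition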
NIH3T3 tox – NIH/3T3 (mouse) viability loss. shares compounds with T cruzi growth-1. NIH/3T3 viability, CellTiter-Glo ATP luminescence, 90 h. cytotoxicity (signal decrease), % at 8.35 µM. 14% of 5,600 active;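 active = mean signal decrease across replicates above about 35% based on untreated-well scatter, with enough replicates individually passing, limit read from the data; inconclusive = no rule stated though some were filed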
3T3 cytotox 2 – cytotoxicity in mouse NIH/3T3 fibroblasts; shares compounds with T cruzi growth-1; NIH/3T3 viability, CellTiter-Glo ATP luminescence, 90 h; inhibition, % at 24.9 µM; 56% of 5,600 active;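 active = mean loss of cell viability signal at or above a set limit, and enough replicates individually reaching it; inconclusive = meets only the mean limit or only the replicate share; inactive = meets neither condition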
Numbers stand for hits; i = inactive; ? = inconclusive; nt = no result given; ! = not active in a repeat.

SMILES | C diff HTS | Pf Dd2 growth | T cruzi growth-1 | T cruzi growth-2 | T cruzi growth-3 | NIH3T3 tox | 3T3 cytotox 2
COc1ccc(NC(=O)N2CCCCN3[C@H](CO)[C@@H](c4ccc(C5=CCCC5)cc4)[C@@H]3C2)cc1 | i | i | i | nt | nt | nt | nt
N#Cc1ccc(-c2ccc3c(c2)[C@@H]2[C@@H](CCN2C(=O)c2ccc(F)cc2)[C@@H](CO)N3)cc1 | i | i | i | nt | nt | nt | nt
CC(C)NC(=O)N(C)C[C@@H]1OCCCC[C@@H](C)Oc2ccc(NS(=O)(=O)c3ccccc3)cc2C(=O)N([C@@H](C)CO)C[C@H]1C | i | i | i | nt | nt | nt | nt
O=C(Nc1ccccc1)[C@@H]1[C@@H](CO)[C@@H]2Cn3c(cccc3=O)[C@@H]2N1C(=O)C1CCC1 | i | i | i | nt | nt | nt | nt
C[C@@H]1CN([C@H](C)CO)C(=O)c2cccc(NC(=O)Nc3cccc4ccccc34)c2O[C@H]1CN(C)C(=O)Nc1ccc(C(F)(F)F)cc1 | i | i | i | nt | nt | nt | nt
O=C(C[C@H]1CC[C@H]2[C@@H](COC[C@H](O)CN2C(=O)Nc2ccc(C(F)(F)F)cc2)O1)NC1Cc2ccccc2C1 | -90! | i | 121 | 105 | i | 51 | 107
CCCC#Cc1ccc2c(c1)O[C@H](CN(C)Cc1cccnc1)[C@@H](C)CN([C@H](C)CO)S2(=O)=O | i | i | 123 | 106 | 104 | i | 92
O=C(C[C@H]1CC[C@H](NC(=O)CC2CC2)[C@@H](CO)O1)NCc1ccc(-c2ccccc2)cc1 | i | i | i | nt | nt | nt | nt
O=C(N[C@H]1CC[C@H](CCn2cc(C3(O)CCCC3)nn2)O[C@@H]1CO)C1CCOCC1 | nt | i | i | nt | nt | nt | nt
CC(C)CC#Cc1ccc2c(c1)O[C@@H](CN(C)Cc1ccncc1)[C@H](C)CN([C@H](C)CO)S2(=O)=O | i | i | 129.5 | i | 105.0 | 60.9 | 104.4
C[C@H]1CN([C@@H](C)CO)S(=O)(=O)c2ccc(C#CC3CC3)cc2O[C@@H]1CN(C)C(=O)c1ccccc1 | i | i | 99 | 101 | i | i | ?
CC(C)CC#Cc1ccc2c(c1)O[C@H](CN(C)Cc1ccncc1)[C@@H](C)CN([C@@H](C)CO)S2(=O)=O | i | i | 130.1 | i | 111.0 | ? | 106.0
C/C=C/c1ccc([C@H]2[C@@H](CO)N(S(=O)(=O)c3cccc(F)c3)[C@H]2C#N)cc1 | i | i | 111.0 | i | i | i | i
C[C@@H]1CN([C@@H](C)CO)C(=O)Cc2cc(N(C)C)ccc2O[C@H]1CN(C)Cc1ccc(Cl)c(Cl)c1 | i | i | 107 | 110 | i | i | 107
Cc1cccc(-c2ccc([C@@H]3[C@H]4CN(C(=O)c5cccnc5)CCCCN4[C@H]3CO)cc2)c1 | i | i | 104 | i | i | i | 42
O=C(c1ccc2c(c1)OCO2)N1CC2(C1)[C@@H](c1ccccc1)[C@@H](CO)N2C(=O)C1CCCC1 | i | i | nt | nt | nt | nt | nt
CN1C(=O)c2cc(NC(=O)C3CCCCC3)ccc2OC[C@H]2O[C@H](CC(=O)NCCc3ccncc3)CC[C@@H]21 | i | i | i | nt | nt | nt | nt
COc1ccc2c3c([nH]c2c1)[C@H](CO)N(C(=O)C1CC1)CC31CCN(Cc2nccs2)CC1 | i | i | nt | nt | nt | nt | nt
O=C(C[C@@H]1CC[C@@H]2[C@H](COC[C@@H](O)CN2CC2CC2)O1)NCC1CC1 | i | i | i | nt | nt | nt | nt
CNC(=O)C[C@@H]1CC[C@H]2[C@@H](COc3ccc(NC(=O)Cc4cccs4)cc3C(=O)N2C)O1 | i | i | i | nt | nt | nt | nt
C[C@@H]1CN([C@@H](C)CO)C(=O)c2cc(C#Cc3ccncc3)cnc2O[C@H]1CN(C)C(=O)c1ccccc1F | i | i | nt | nt | nt | nt | nt
C[C@@H]1CCCCO[C@@H](CN(C)C(=O)CCC(F)(F)F)[C@@H](C)CN([C@H](C)CO)C(=O)c2cc(NS(=O)(=O)c3cn(C)cn3)ccc2O1 | i | i | i | nt | nt | nt | nt
CO[C@H]1CN(C)C(=O)c2ccc(NC(=O)Nc3ccc(C(F)(F)F)cc3)cc2OC[C@@H](C)NC[C@@H]1C | nt | i | i | nt | nt | nt | nt
COc1cccc(C#Cc2cnc3c(c2)C(=O)N([C@H](C)CO)C[C@@H](C)[C@H](CN(C)C(=O)C2CCCCC2)O3)c1 | i | i | i | nt | nt | nt | nt
C[C@@H]1CN([C@H](C)CO)C(=O)Cc2cc(NS(C)(=O)=O)ccc2O[C@@H]1CN(C)S(=O)(=O)c1cn(C)cn1 | i | i | i | nt | nt | nt | nt
SMILES | C diff HTS | Pf Dd2 growth | T cruzi growth-1 | T cruzi growth-2 | T cruzi growth-3 | NIH3T3 tox | 3T3 cytotox 2
CN(C)C(=O)c1ccc(-c2ccc([C@@H]3[C@H]4CN(C(=O)C5CC5)CCCCN4[C@H]3CO)cc2)cc1 | i | i | i | nt | nt | nt | nt
Cc1ccc(S(=O)(=O)Nc2ccc3c(c2)CC(=O)N([C@@H](C)CO)C[C@@H](C)[C@H](CN(C)Cc2ccc4c(c2)OCO4)O3)cc1 | i | i | 99 | 103 | ? | i | ?
C[C@@H]1CN([C@@H](C)CO)S(=O)(=O)c2ccc(C3=CCCCC3)cc2O[C@@H]1CN(C)Cc1ccncc1 | i | i | 102 | 99 | i | ? | 78
COc1ccc(C#Cc2cnc3c(c2)C(=O)N([C@@H](C)CO)C[C@H](C)[C@@H](CN(C)C(=O)c2ccccc2F)O3)cc1 | i | i | 113 | 98 | i | i | i
C[C@H]1CN([C@@H](C)CO)C(=O)c2cc(C#Cc3cccc(F)c3)cnc2O[C@@H]1CN(C)C(=O)c1ccccc1F | i | ? | 110 | 101 | i | i | i
COc1cccc(C#Cc2ccc([C@@H]3[C@@H](C#N)N(C(=O)C4CC4)[C@@H]3CO)cc2)c1 | i | i | i | nt | nt | nt | nt
CCC(=O)N[C@@H]1C=C[C@@H](CC(=O)NCc2ccccc2F)O[C@H]1CO | nt | i | i | nt | nt | nt | nt
CN1c2ccc(-c3ccc(F)cc3)cc2[C@H]2[C@H](CCN2C(=O)c2cccnc2)[C@@H]1CO | i | i | i | nt | nt | nt | nt
O=C(C1CCCC1)N1CCCCN2[C@H](CO)[C@H](c3ccc(C#CC4(O)CCCC4)cc3)[C@H]2C1 | i | i | 103.9 | 109.0 | i | i | 30.1
COc1ccc(CN(C)C[C@H]2Oc3ccc(NC(=O)Nc4cccc5ccccc45)cc3C(=O)N([C@@H](C)CO)C[C@H]2C)cc1 | i | i | i | nt | nt | nt | nt
C[C@@H]1CN([C@@H](C)CO)C(=O)c2cccc(NC(=O)Nc3ccc(F)cc3)c2O[C@@H]1CN(C)Cc1ccc(Oc2ccccc2)cc1 | nt | i | i | nt | nt | nt | nt
C[C@H]1CN([C@@H](C)CO)C(=O)Cc2cc(NC(=O)Cc3cn(C)c4ccccc34)ccc2O[C@H]1CN(C)Cc1ccc(C(F)(F)F)cc1 | i | i | i | nt | nt | nt | nt
Cc1ccc(S(=O)(=O)N(C)C[C@@H]2OCCCC[C@@H](C)Oc3ccc(NC(=O)Nc4ccc(F)cc4)cc3C(=O)N([C@H](C)CO)C[C@H]2C)cc1 | nt | i | 114 | 109 | 109 | i | i
CCC(=O)N(C)C[C@@H]1Oc2cc(C#CC3CCCCC3)ccc2S(=O)(=O)N([C@H](C)CO)C[C@@H]1C | i | i | 110 | 95 | i | i | 104
O=C(C[C@@H]1CC[C@H]2[C@@H](COC[C@@H](O)CN2Cc2ccccc2F)O1)NC1CCC1 | i | nt | i | nt | nt | nt | nt
Cc1ccc(S(=O)(=O)N(C)C[C@@H]2OCCCC[C@@H](C)Oc3ccc(NC(=O)NC(C)C)cc3C(=O)N([C@H](C)CO)C[C@@H]2C)cc1 | i | i | i | nt | nt | nt | nt

Screening data (PubChem BioAssay)
